Inconclusive results are not listed. Entries that show only a call come without a potency. The source made the active and inactive calls. The call rests on the fitted dose curve; in most records, active means well fitted cell-killing curve with a large enough effect in the repeat runs; inconclusive means weak or mixed curves, or effect the other way; inactive means flat fitted curve, though single readings scatter.

For 40 compounds, Potency results are on record in PubChem BioAssay (Tox21).
Potency means the concentration at half of the fitted maximal effect.

A short description of this assay: cAMP Responsive Elements (CRE) small molecule agonists, cell-based qHTS assay: qHTS cell viability counter screen (AID 2060914).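 Further: viability read after 3 h of compound exposure; nearly all actives have a fitted effect of over 50% in size.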 The conditions noted are these: CRE-bla HEK293T viability, CellTiter-Glo luminescence, 5 h; series mostly up to 92.4 µM. The source says: National Center for Advancing Translational Sciences [NCATS]
Division of Preclinical Innovation [DPI]
U.S. Environmental Protection Agency [EPA]
National Institutes of Environmental Health Sciences [NIEHS]
National Toxicology Program [NTP]
U.S. Food and Drug Administration [FDA]
CREB (cyclic-AMP Responsive Element Binding Protein) is a cellular transcription factor. It binds to certain DNA sequences called cAMP Responsive Elements (CRE) and regulates the transcription of the genes. […] This cell line can be used to find agonists/antagonists of the cyclic AMP signaling pathway. The activation of the report gene under culture conditions can be detected by fluorescence intensity. This cell line has been used to screen the Tox21 10K compound library to identify agonists that induce oxidative stress. The cytotoxicity of the Tox21 compound library against the CRE-bla cell line was tested in parallel by measuring the cell viability using CellTiter-Glo assay (Promega, Madison, WI) in the same wells.
Tox21 Assay Protocol Summary:
CRE-bla Hek 293T cells were suspended in assay medium (DMEM containing 10% dialyzed FBS, 0.1 mM NEAA, 1 mM sodium pyruvate and 25 mM HEPES) and dispensed at 2,000 cells/5 uL /well into 1536-well black wall/clear bottom plates using a Multidrop Combi (ThermoFisher Scientific, Waltham, MA) dispenser. After the assay plates were incubated at 37 C/5% CO2 for 18 hrs, 23 nL of compounds dissolved in DMSO, positive controls or DMSO only was transferred to the assay plate by a pintool workstation (Kalypsys, San Diego, CA). After the plates were incubated at 37 C/5% CO2 for 3 hrs, 1 uL of LiveBLAzer B/G FRET substrate (Invitrogen, Carlsbad, CA) was added to each well using Bioraptr Flying Reagent Dispenser (FRD, Aurora Discovery, San Diego, CA). The plates were incubated at room temperature for 2 h, then fluorescence intensities were measured using an Envision plate reader (PerkinElmer, Shelton, CT) at Excitation 405nm, Emission 460nm and 530nm. The % activity was determined from the ratio of 460nm/530nm. For cell viability readout that measures cytotoxicity, 4 uL /well of CellTiter-Glo reagent was added into the assay plates using Bioraptr FRD. After 30 min incubation at room temperature, the luminescence intensity in the assay plates was measured using a ViewLux (PerkinElmer, Shelton, CT) plate reader.
In general terms: qHTS replaces the single test concentration by a dilution series.
As for `C1CCCC1`, the Potency entry is “inactive”.

On to `CCO`, for which the Potency entry was “inactive”.

Turning to `O=C(O)C1CCC(C(=O)O)CC1` (stereo not given), the Potency result was “inactive”.

For the compound `OCCN1CCN(CCCN2c3ccccc3C=Cc3ccccc32)CC1`, the Potency result is “inactive”.

Regarding `Cc1cc(C)cc([N+](=O)[O-])c1`, the Potency entry was “inactive”.

For the compound `C=CC(=O)O`, the Potency entry was “inactive”.

Regarding `c1ccc2c(c1)ccc1ccccc12`, the Potency entry was “inactive”.

Turning to `C=CCCCCCCCCO`, the Potency result is “inactive”.

For the compound `CC(C)C(O)(c1ccc(OC(F)(F)F)cc1)c1cncnc1` (stereo not given), the Potency entry was “inactive”.

Consider `CCC(C)c1cc(C(C)(C)C)c(O)c(C(C)(C)C)c1` (stereo not given), for which the Potency entry was “inactive”.

Turning to `c1ccc2cc3c(ccc4ccccc43)cc2c1`, the Potency entry was “inactive”.

Turning to `CC(C)(C)c1nnc(NS(=O)(=O)c2ccccc2)s1`, the Potency result is “inactive”.

With `CC(C)(C)c1ccc(C(=O)O)cc1`, the Potency entry was “inactive”.

With `CC(C)NCC(O)COc1ccc(COCCOC(C)C)cc1` (stereo not given), the Potency result was “inactive”.

For `CC(C)(Sc1cc(C(C)(C)C)c(O)c(C(C)(C)C)c1)Sc1cc(C(C)(C)C)c(O)c(C(C)(C)C)c1`, the Potency result was “inactive”.

Regarding `CCCC/C=C/C=C\C=O`, the Potency result was “inactive”.

Take `CC(=O)OCCc1ccccc1`: the Potency result is “inactive”.

In the case of `O=Cc1cc2ccccc2o1`, the Potency result was “inactive”.

In the case of `CN(C)c1ccc(O)c2c1C[C@H]1C[C@H]3[C@H](N(C)C)C(=O)C(C(N)=O)=C(O)[C@@]3(O)C(=O)C1=C2O`, the Potency result was “inactive”.

`C[C@@H]1[C@H](O)[C@@H](C)/C=C/C=C\C=C\C=C\C=C\C=C\C=C\[C@H](O[C@@H]2O[C@H](C)[C@@H](O)[C@H](N)[C@@H]2O)C[C@@H]2O[C@](O)(C[C@@H](O)C[C@@H](O)[C@H](O)CC[C@@H](O)C[C@@H](O)CC(=O)O[C@H]1C)C[C@H](O)[C@H]2C(=O)O` (stereo in doubt): the Potency result was “inactive”.

`CCCCN(CCCC)CCC(O)c1cc2c(Cl)cc(Cl)cc2c2cc(C(F)(F)F)ccc12` (stereo not given): the Potency result is “inactive”.

For `CCOc1ccc2[nH]cc(C(=O)NCc3ccccc3)c(=O)c2n1`, the Potency entry is “inactive”.

In the case of `CCCc1ncc(C(=O)O)s1`, the Potency entry is “inactive”.

On to `CSSc1ccoc1C`, for which the Potency result was “inactive”.

On to `Nc1cccc(O)c1`, for which the Potency result is “inactive”.

As to `CCN(CCO)c1cccc(C)c1`, the Potency entry was “inactive”.

`CC(=O)CC(=O)N(C)C`: the Potency entry was “inactive”.

Turning to `CC(=O)Nc1ncc([N+](=O)[O-])s1`, the Potency result was “inactive”.

In the case of `C=C(C)C(=O)OCC(C)C`, the Potency result is “inactive”.

For the compound `O=[N+]([O-])c1ccc(NCCO)c(OCCO)c1`, the Potency entry is “inactive”.

As for `CCCCCCCC/C=C\CCCCCCCCOCCO`, the Potency is 63.1 µM (active).

Regarding `c1ccc(-c2ccccc2-c2ccccc2)cc1`, the Potency entry was “inactive”.

Turning to `COC(=O)Nc1nc2ccc(Sc3ccccc3)cc2[nH]1`, the Potency result was “inactive”.

Take `O=c1cccc[nH]1`: the Potency entry was “inactive”.

Take `Clc1cc(Cl)c(Cl)c(Cl)c1Cl`: the Potency result was “inactive”.

Turning to `CCCCC1CCC(=O)O1` (stereo not given), the Potency entry is “inactive”.

On to `c1cc(OCC2CO2)cc(OCC2CO2)c1` (stereo not given), for which the Potency entry is “inactive”.

`CCCCCCCC/C=C/CCCOC(C)=O`: the Potency result was “inactive”.

As to `CCC1NC(=O)c2cc(S(N)(=O)=O)c(Cl)cc2N1` (stereo not given), the Potency entry is “inactive”.

Take `NCCN`: the Potency result is “inactive”.
